Source: the supplement of paper PMC10849652
Of roughly 7,900 targets only a part is listed; those with a hit were picked by preference. About 0.6% of all pairs of compound and target were hits.

Compound: Nc1ccccc1NC(=O)c1ccc(CNC(=O)OCc2cccnc2)cc1 [entinostat]
Experiment: log2 fold change, soluble protein after heating vs DMSO (PISA); higher = thermal stabilisation; K562 cells, 10 uM, 30 min; active = over 0.2 and 3.5 SD of the protein, either way, in both replicates (recomputed)
Outline: (§1)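 K562 cells at 2×10^6 cells/mL were treated for 30 min with 10 μM compound, and aliquots were heated for 3 min over 48°C-58°C before pooling. Extraction used PBS with 0.5% NP-40 at 4°C, and soluble protein was the supernatant after 21,000xg for 90 min, measured by TMTpro 16plex LC-MS/MS with channel sums equalised. Thermal stability values, relative to control samples and from duplicates, are log2 fold changes.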

UniProt Q9BU23, sequence (Q9BU23 whole entry, looked up): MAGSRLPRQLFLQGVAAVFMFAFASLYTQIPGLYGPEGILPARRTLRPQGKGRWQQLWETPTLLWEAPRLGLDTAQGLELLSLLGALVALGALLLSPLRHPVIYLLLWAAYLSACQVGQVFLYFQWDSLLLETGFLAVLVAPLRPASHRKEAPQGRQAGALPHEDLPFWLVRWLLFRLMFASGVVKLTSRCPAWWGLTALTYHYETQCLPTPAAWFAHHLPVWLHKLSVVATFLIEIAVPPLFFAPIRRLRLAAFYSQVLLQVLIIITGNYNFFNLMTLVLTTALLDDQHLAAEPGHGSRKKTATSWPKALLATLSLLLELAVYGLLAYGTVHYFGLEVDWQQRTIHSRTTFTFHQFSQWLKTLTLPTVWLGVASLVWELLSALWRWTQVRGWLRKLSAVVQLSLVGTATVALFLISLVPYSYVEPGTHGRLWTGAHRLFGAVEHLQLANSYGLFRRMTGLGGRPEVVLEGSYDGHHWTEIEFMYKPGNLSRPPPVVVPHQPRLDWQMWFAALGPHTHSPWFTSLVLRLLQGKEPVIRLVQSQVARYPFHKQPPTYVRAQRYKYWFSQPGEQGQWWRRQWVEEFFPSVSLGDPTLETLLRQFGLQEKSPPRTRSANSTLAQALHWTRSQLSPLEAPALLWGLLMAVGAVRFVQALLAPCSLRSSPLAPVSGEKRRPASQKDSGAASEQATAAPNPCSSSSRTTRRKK
UniProt O60333, sequence (O60333 whole entry, looked up): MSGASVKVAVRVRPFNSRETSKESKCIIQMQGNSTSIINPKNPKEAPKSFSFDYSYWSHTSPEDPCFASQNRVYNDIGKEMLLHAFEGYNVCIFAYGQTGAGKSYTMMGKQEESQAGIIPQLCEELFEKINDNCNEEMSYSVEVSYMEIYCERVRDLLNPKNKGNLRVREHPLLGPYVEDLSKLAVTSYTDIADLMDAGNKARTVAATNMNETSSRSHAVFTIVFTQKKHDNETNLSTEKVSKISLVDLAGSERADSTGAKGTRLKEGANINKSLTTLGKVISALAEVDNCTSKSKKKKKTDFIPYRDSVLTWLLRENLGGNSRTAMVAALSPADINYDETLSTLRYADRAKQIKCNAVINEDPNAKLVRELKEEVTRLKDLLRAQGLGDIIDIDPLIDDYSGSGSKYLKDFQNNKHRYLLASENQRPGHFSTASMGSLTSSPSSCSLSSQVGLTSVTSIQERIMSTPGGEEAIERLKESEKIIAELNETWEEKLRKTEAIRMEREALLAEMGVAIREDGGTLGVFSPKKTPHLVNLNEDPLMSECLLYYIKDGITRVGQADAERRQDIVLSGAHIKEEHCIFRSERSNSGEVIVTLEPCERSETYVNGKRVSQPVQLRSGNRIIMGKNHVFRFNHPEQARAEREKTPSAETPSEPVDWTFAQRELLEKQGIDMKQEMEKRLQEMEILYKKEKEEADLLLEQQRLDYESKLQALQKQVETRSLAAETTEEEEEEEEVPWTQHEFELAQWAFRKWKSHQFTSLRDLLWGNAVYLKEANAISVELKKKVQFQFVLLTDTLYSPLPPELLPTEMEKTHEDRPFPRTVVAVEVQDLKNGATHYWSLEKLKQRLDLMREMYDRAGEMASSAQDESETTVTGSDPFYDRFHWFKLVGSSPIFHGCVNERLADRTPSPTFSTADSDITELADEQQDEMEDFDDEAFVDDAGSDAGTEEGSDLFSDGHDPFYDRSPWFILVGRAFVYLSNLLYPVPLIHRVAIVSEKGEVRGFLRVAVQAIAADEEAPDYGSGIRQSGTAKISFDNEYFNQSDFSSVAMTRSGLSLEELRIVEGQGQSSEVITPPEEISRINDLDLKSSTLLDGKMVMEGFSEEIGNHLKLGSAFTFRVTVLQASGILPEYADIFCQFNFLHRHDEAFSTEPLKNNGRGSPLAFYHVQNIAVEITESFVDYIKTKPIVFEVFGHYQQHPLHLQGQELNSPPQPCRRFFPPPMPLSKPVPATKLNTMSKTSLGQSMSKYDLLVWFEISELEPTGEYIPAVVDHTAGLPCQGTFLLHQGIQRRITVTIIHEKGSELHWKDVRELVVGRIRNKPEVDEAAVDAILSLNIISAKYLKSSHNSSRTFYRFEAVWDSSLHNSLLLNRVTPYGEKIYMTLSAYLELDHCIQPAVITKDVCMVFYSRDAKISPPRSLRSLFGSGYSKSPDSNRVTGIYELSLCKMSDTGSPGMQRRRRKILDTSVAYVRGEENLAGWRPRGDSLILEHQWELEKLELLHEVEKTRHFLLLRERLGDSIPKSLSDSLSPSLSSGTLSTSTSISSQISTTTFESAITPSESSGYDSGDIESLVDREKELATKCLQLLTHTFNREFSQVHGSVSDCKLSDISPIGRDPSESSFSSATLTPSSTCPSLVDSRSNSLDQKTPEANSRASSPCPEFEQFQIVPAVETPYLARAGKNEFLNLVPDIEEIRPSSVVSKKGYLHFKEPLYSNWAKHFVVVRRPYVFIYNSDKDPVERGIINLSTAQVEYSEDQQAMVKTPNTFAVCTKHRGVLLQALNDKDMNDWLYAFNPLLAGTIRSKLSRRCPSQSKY
UniProt Q9Y6R4, sequence (Q9Y6R4 whole entry, looked up): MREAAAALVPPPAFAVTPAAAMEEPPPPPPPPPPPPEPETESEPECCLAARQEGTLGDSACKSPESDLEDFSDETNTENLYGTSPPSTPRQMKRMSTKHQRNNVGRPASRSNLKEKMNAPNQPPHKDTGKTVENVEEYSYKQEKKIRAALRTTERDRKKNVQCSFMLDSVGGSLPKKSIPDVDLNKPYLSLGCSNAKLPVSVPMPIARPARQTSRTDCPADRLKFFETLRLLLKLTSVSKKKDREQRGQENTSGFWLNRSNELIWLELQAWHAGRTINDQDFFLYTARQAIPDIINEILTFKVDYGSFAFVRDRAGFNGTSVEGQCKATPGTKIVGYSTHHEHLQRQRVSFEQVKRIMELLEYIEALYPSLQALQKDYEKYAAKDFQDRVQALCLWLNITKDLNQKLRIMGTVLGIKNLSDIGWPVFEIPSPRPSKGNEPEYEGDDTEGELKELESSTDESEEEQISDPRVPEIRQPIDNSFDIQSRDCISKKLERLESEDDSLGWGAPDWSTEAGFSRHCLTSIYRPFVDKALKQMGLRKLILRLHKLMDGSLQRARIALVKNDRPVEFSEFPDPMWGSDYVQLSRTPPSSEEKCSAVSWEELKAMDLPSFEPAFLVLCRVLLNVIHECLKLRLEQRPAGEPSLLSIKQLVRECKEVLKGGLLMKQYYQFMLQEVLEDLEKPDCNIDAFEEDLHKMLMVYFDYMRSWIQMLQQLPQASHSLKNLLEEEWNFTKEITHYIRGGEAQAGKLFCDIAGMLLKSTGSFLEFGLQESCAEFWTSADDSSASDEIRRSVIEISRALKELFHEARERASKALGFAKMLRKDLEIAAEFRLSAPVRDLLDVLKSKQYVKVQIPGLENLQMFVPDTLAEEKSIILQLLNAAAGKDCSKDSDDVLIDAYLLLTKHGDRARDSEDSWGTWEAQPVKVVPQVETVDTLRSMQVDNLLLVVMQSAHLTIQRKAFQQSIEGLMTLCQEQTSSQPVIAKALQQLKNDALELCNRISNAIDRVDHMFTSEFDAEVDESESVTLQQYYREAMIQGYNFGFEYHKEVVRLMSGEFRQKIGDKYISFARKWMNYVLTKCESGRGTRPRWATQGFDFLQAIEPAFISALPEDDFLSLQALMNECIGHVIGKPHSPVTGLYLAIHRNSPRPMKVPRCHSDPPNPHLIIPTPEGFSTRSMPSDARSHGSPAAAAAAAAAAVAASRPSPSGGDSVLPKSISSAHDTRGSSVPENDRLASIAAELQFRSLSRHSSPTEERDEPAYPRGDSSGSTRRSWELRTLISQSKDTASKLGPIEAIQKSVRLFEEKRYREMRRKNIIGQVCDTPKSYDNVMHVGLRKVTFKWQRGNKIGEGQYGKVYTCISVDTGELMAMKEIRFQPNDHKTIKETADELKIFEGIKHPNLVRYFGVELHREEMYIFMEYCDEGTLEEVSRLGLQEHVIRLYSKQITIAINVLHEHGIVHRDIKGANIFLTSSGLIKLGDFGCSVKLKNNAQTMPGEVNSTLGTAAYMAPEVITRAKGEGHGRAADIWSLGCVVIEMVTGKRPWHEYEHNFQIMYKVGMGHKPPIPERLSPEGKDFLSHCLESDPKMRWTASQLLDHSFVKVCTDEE
UniProt Q96A72, sequence (Q96A72 whole entry, looked up): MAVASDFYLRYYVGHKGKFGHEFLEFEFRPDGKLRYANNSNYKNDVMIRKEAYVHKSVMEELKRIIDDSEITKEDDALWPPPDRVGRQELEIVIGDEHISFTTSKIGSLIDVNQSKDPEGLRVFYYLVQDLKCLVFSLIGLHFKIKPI
UniProt Q6P1A2, sequence (Q6P1A2 whole entry, looked up): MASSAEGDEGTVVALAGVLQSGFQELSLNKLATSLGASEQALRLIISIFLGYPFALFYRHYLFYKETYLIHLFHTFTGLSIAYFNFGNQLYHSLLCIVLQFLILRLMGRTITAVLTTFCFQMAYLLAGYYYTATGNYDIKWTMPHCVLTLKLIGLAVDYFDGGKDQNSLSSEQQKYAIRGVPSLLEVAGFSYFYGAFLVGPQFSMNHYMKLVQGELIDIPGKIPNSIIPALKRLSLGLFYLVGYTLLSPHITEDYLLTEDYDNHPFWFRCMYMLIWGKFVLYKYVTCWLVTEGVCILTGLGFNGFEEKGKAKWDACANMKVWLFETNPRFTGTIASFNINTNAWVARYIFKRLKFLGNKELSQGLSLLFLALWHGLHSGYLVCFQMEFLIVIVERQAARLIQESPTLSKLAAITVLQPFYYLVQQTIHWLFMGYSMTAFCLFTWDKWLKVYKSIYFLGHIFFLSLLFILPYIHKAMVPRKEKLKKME
UniProt P01116, sequence (P01116 whole entry, looked up): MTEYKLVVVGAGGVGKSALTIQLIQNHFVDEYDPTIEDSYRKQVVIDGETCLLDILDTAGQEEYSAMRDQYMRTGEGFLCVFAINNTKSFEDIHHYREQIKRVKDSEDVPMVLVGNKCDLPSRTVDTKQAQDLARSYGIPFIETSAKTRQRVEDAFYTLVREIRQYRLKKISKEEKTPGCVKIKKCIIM
UniProt Q5XKP0, sequence (Q5XKP0 whole entry, looked up): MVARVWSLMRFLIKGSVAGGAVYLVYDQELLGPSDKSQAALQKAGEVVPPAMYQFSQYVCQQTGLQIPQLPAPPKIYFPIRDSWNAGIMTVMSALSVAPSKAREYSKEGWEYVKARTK

Target	log2 fold change
KRAS isoform 2 (UniProt P01116)	-0.015 (inactive)
LEMD3 (UniProt Q9Y2U8)	-0.017 (inactive)
LIMD1 (UniProt Q9UGP4)	-0.038 (inactive)
LMF2 (UniProt Q9BU23)	-0.006 (inactive)
IPO13 (UniProt O94829)	0.012 (inactive)
LNPEP (UniProt Q9UIQ6)	-0.028 (inactive)
MAGOHB (UniProt Q96A72)	0.016 (inactive)
MAP3K7 (UniProt O43318)	0.035 (inactive)
KPNB1 (UniProt Q14974)	0.055 (inactive)
MAPK12 (UniProt P53778)	0.012 (inactive)
MEPCE (UniProt Q7L2J0)	0.063 (inactive)
ILF2 (UniProt Q12905)	-0.049 (inactive)
MAPKAPK3 (UniProt Q16644)	-0.068 (inactive)
MCL1 (UniProt Q07820)	0.072 (inactive)
MDN1 (UniProt Q9NU22)	0.112 (inactive)
MAP3K4 isoform 2 (UniProt Q9Y6R4)	-0.027 (inactive)
MAP2K2 (UniProt P36507)	0.061 (inactive)
KCTD2 (UniProt Q14681)	-0.35 (inactive)
MARK3 (UniProt P27448)	0.064 (inactive)
LUC7L2 (UniProt Q9Y383)	0.025 (inactive)

Target	log2 fold change
LMNB1 (UniProt P20700)	0.024 (inactive)
MICOS13 (UniProt Q5XKP0)	0.041 (inactive)
IMMT isoform 2 (UniProt Q16891)	0.039 (inactive)
KEAP1 (UniProt Q14145)	0.051 (inactive)
MAGI1 (UniProt Q96QZ7)	0.019 (inactive)
MGST3 (UniProt O14880)	-0.047 (inactive)
MICU1 isoform 3 (UniProt Q9BPX6)	0.016 (inactive)
MAP4 (UniProt E7EVA0)	-0.096 (inactive)
LNPK (UniProt Q9C0E8)	-0.013 (inactive)
KIF1B isoform 4 (UniProt O60333)	0.011 (inactive)
LIAS (UniProt O43766)	-0.047 (inactive)
MAPK8 isoform 3 (UniProt P45983)	0.001 (inactive)
MFGE8 (UniProt Q08431)	-0.082 (inactive)
KHDC4 (UniProt Q7Z7F0)	0.009 (inactive)
LUC7L3 (UniProt O95232)	-0.051 (inactive)
LTN1 isoform 3 (UniProt O94822)	0.056 (inactive)
LPCAT3 (UniProt Q6P1A2)	0.044 (inactive)
LMBRD2 (UniProt Q68DH5)	-0.011 (inactive)
KPNA6 (UniProt O60684)	0.051 (inactive)

Compound: O=C(CCCCCCC(=O)Nc1ccccc1)NO [vorinostat]
Experiment: as above
Outline: as §1

Target	log2 fold change
KRAS isoform 2 (UniProt P01116)	-0.032 (inactive)
LEMD3 (UniProt Q9Y2U8)	0.035 (inactive)
LIMD1 (UniProt Q9UGP4)	0.025 (inactive)
LMF2 (UniProt Q9BU23)	0.116 (inactive)
IPO13 (UniProt O94829)	0.138 (inactive)
LNPEP (UniProt Q9UIQ6)	-0.007 (inactive)
MAGOHB (UniProt Q96A72)	-0.023 (inactive)
MAP3K7 (UniProt O43318)	0.033 (inactive)
KPNB1 (UniProt Q14974)	0.038 (inactive)
MAPK12 (UniProt P53778)	0.08 (inactive)
MEPCE (UniProt Q7L2J0)	0.107 (inactive)
ILF2 (UniProt Q12905)	-0.059 (inactive)
MAPKAPK3 (UniProt Q16644)	-0.006 (inactive)
MCL1 (UniProt Q07820)	0.011 (inactive)
MDN1 (UniProt Q9NU22)	0.098 (inactive)
MAP3K4 isoform 2 (UniProt Q9Y6R4)	-0.019 (inactive)
MAP2K2 (UniProt P36507)	0.039 (inactive)
KCTD2 (UniProt Q14681)	-0.543 (inactive)
MARK3 (UniProt P27448)	0.139 (inactive)
LUC7L2 (UniProt Q9Y383)	0.029 (inactive)

Target	log2 fold change
LMNB1 (UniProt P20700)	-0.029 (inactive)
MICOS13 (UniProt Q5XKP0)	0.018 (inactive)
IMMT isoform 2 (UniProt Q16891)	0.159 (inactive)
KEAP1 (UniProt Q14145)	0.156 (inactive)
MAGI1 (UniProt Q96QZ7)	0.07 (inactive)
MGST3 (UniProt O14880)	-0.043 (inactive)
MICU1 isoform 3 (UniProt Q9BPX6)	0.017 (inactive)
MAP4 (UniProt E7EVA0)	-0.018 (inactive)
LNPK (UniProt Q9C0E8)	-0.006 (inactive)
KIF1B isoform 4 (UniProt O60333)	0.063 (inactive)
LIAS (UniProt O43766)	-0.17 (inactive)
MAPK8 isoform 3 (UniProt P45983)	-0.027 (inactive)
MFGE8 (UniProt Q08431)	0.03 (inactive)
KHDC4 (UniProt Q7Z7F0)	0.028 (inactive)
LUC7L3 (UniProt O95232)	-0.008 (inactive)
LTN1 isoform 3 (UniProt O94822)	0.148 (inactive)
LPCAT3 (UniProt Q6P1A2)	0.024 (inactive)
LMBRD2 (UniProt Q68DH5)	-0.015 (inactive)
KPNA6 (UniProt O60684)	0.061 (inactive)
